In PubChem BioAssay (EPA / NIEHS):
Calls of active or inactive are those of the source. The calls were made as follows: active = hit-call score of the fitted dose curve at least 0.9, where 1 is the maximum; inactive = score below 0.9.

How the values were obtained:
Details in all cases: mRNA level, 48 h; actives raise or lower the signal
[1] = read-out: matrix metalloproteinase-3 (MMP3), MMP3 (gene 4314); assay: LTEA_HepaRG_MMP3: Life Technologies and Expression Analysis (LTEA) Assay for matrix metalloproteinase-3 (MMP3) using HepaRG (AID 2283519)
Method in brief: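 qRT-PCR read-out of MMP3 mRNA (normalised to three housekeeping genes) in HepaRG liver cells after 48 h chemical exposure; 8-point half-log series, top 100 uM, 0.5% DMSO vehicle. Bidirectional curve fitting against DMSO baseline.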

[2] = read-out: solute carrier (SLC22A1), SLC22A1 (gene 6580); assay: LTEA_HepaRG_SLC22A1: Life Technologies and Expression Analysis (LTEA) Assay for solute carrier (SLC22A1) using HepaRG (AID 2283524);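 as to AC50: TaqMan qRT-PCR normalized to ACTB GAPDH and POLR2A housekeeping genes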
Method in brief: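 qRT-PCR readout (TaqMan, Fluidigm arrays) of SLC22A1 transcript, normalized to three housekeeping genes; bidirectional curve fit relative to 0.5% DMSO vehicle. Differentiated human HepaRG cells, 48 h chemical exposure, top concentration 100 uM, half-log steps, eight points.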

[3] = read-out: Pyruvate Dehydrogenase Kinase 4 (PDK4), PDK4 (gene 5166); assay: LTEA_HepaRG_PDK4: Life Technologies and Expression Analysis (LTEA) Assay for Pyruvate Dehydrogenase Kinase 4 (PDK4) using HepaRG (AID 2283525)
Method in brief: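 HepaRG (human liver line), 48 h chemical exposure, 8-pt half-log CRC top 100 uM, 0.5% DMSO vehicle, duplicates. Readout: TaqMan qRT-PCR of PDK4 mRNA, housekeeping-normalized; gain/loss fit relative to DMSO baseline.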

[4] = read-out: NAD(P)H dehydrogenase [quinone] 1 (NQO1), NQO1 (gene 1728); assay: LTEA_HepaRG_NQO1: Life Technologies and Expression Analysis (LTEA) Assay for NAD(P)H dehydrogenase [quinone] 1 (NQO1) using HepaRG (AID 2283526)
Method in brief: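 Transcript induction or suppression is quantified by qRT-PCR in human HepaRG liver cells dosed for 48 hours. Eight half-log concentrations topping at 100 uM are used, with 0.5% DMSO as vehicle and baseline.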

[5] = read-out: Nuclear factor erythroid 2-related factor 2 (Homo sapiens) (UniProt Q16236); assay: LTEA_HepaRG_NFE2L2: Life Technologies and Expression Analysis (LTEA) Assay for Nuclear factor erythroid 2-related factor 2 (NFE2L2) Transcription Factor using HepaRG (AID 2283527)
Method in brief: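 HepaRG, 48 h dosing, 8-pt half-log series from 100 uM in 0.5% DMSO, duplicates. Read-out: NFE2L2 mRNA by qRT-PCR (ACTB/GAPDH/POLR2A normalization). Bidirectional curve fit vs DMSO baseline.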

[6] = read-out: succinate dehydrogenase complex iron sulfur subunit B (SDHB), SDHB (gene 6390); assay: LTEA_HepaRG_SDHB: Life Technologies and Expression Analysis (LTEA) Assay for succinate dehydrogenase complex iron sulfur subunit B (SDHB) using HepaRG (AID 2283528)
Method in brief: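 A human HepaRG culture in serum-free induction medium received test chemicals for 48 h over an eight-point range capped at 100 uM. SDHB expression change was quantified by qRT-PCR.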

[7] = read-out: Protein phosphatase 2A (PPP2R4), PTPA (gene 5524); assay: LTEA_HepaRG_PPP2R4: Life Technologies and Expression Analysis (LTEA) Assay for Protein phosphatase 2A (PPP2R4) using HepaRG (AID 2283522)
Method in brief: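 Cells were plated, cultured 48 h, switched to serum-free induction medium, then dosed for 48 h (8 points, max 100 uM, 0.5% DMSO). RNA was isolated and PPP2R4 expression measured by TaqMan qRT-PCR.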

[8] = read-out: Phosphatase and tensin (PTEN), PTEN (gene 5728); assay: LTEA_HepaRG_PTEN: Life Technologies and Expression Analysis (LTEA) Assay for Phosphatase and tensin (PTEN) using HepaRG (AID 2283523)
Method in brief: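 HepaRG, 48 h exposure, 8-pt half-log series from 100 uM top, 0.5% DMSO vehicle, duplicates. Readout: Fluidigm qRT-PCR of PTEN transcript; housekeeping normalization (ACTB, GAPDH, POLR2A). Gain or loss fitted relative to DMSO baseline.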

[9] = read-out: solute carrier (SLCO1B1), SLCO1B1 (gene 10599); assay: LTEA_HepaRG_SLCO1B1: Life Technologies and Expression Analysis (LTEA) Assay for solute carrier (SLCO1B1) using HepaRG (AID 2283530)
Method in brief: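 Differentiated human HepaRG cells were exposed for 48 h in serum-free induction medium to eight half-log concentrations, top 100 uM, in 0.5% DMSO. SLCO1B1 mRNA was measured by qRT-PCR, normalized to ACTB, GAPDH and POLR2A, and fitted bidirectionally against DMSO.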

[10] = read-out: Nuclear factor NF-kappa-B p105 subunit (Homo sapiens) (UniProt P19838); assay: LTEA_HepaRG_NFKB1: Life Technologies and Expression Analysis (LTEA) Assay for Nuclear Factor Kappa B Subunit 1 (NFKB1) using HepaRG (AID 2283521)
Method in brief: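 Human HepaRG cells receive eight half-log concentrations, highest 100 uM, for 48 h. NFKB1 expression is then quantified by qRT-PCR and analysed for up- or down-regulation relative to 0.5% DMSO vehicle.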

Measured: AC50

Sequence of Nuclear factor NF-kappa-B p105 subunit (Homo sapiens) (P19838 whole entry, looked up): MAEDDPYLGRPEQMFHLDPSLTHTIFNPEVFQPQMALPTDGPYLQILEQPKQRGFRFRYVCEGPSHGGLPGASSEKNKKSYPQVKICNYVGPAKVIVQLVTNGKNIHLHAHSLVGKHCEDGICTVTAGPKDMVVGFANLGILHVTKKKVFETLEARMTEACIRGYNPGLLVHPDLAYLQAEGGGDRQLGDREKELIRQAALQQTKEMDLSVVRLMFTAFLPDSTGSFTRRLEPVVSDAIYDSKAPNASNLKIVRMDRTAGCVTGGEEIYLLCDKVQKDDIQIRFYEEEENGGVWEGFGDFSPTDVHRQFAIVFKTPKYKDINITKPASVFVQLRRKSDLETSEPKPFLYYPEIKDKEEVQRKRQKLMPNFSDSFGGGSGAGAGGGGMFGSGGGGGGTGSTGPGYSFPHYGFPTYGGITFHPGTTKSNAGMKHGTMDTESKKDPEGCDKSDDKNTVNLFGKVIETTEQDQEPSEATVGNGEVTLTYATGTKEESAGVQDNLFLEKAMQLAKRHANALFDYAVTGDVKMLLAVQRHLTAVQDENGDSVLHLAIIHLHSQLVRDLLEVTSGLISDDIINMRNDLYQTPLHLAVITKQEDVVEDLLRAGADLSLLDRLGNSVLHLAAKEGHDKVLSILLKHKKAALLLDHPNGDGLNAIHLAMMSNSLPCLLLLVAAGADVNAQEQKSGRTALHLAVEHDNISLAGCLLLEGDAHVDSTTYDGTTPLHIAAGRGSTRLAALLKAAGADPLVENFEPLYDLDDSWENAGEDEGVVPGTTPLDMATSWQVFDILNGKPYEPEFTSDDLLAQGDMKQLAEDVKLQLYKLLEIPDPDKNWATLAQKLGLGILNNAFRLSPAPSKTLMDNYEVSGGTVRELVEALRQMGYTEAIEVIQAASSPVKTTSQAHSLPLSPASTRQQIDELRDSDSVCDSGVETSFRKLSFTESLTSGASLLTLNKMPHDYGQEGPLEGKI
Sequence of Nuclear factor erythroid 2-related factor 2 (Homo sapiens) (Q16236 whole entry, looked up): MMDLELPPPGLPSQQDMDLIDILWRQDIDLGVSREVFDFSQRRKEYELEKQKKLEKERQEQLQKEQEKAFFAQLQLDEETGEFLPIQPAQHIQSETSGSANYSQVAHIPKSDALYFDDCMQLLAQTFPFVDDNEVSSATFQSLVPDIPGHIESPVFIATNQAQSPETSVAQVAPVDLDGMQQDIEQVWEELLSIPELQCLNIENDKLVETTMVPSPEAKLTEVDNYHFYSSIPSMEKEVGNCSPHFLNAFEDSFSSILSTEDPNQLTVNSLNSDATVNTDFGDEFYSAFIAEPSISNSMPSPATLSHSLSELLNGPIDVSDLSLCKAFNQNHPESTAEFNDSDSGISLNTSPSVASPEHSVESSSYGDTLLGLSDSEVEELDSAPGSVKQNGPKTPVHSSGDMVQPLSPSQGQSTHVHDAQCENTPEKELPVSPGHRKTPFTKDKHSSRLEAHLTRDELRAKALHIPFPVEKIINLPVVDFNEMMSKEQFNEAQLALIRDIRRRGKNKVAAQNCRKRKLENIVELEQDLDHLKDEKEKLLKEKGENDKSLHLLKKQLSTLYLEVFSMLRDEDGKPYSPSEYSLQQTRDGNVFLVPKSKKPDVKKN

CCCCCCCCCCCCOS(=O)(=O)O
active: [2] 77.5 µM | [3] 36.9 µM
inactive: [1] | [4] | [5] | [6]

CN(Cc1cnc2nc(N)nc(N)c2n1)c1ccc(C(=O)N[C@@H](CCC(=O)O)C(=O)O)cc1
active: [2] 0.137 µM | [3] 0.515 µM
not listed: [10]
inactive: all other assays above

OCC(CO)(CBr)CBr
inactive: all assays above

CS(=O)(=O)c1ccc([C@@H](CC2CCCC2)C(=O)Nc2cnccn2)cc1Cl
active: [7] 50 µM | [2] 66.7 µM | [9] 84 µM
not listed: [5] | [10]
inactive: all other assays above

CC(=O)Nc1ccc(O)cc1
not listed: [5] | [10]
inactive: all other assays above

Cc1[nH]nc2c1N=C(c1ccccc1Cl)c1cc([N+](=O)[O-])ccc1N2
active: [1] 9.48 µM | [2] 5.69 µM | [3] 0.37 µM | [5] 85.1 µM | [6] 0.449 µM | [9] 7.93 µM
inactive: [7] | [8] | [4]

CCCCC=O
inactive: all assays above

O=C(CCCN1CCC(O)(c2ccc(Cl)cc2)CC1)c1ccc(F)cc1
inactive: [7] | [8] | [4] | [6]
active: [1] 12.5 µM | [2] 85.5 µM | [3] 69.4 µM | [9] 82.6 µM

CCCCc1oc2ccccc2c1C(=O)c1cc(I)c(OCCN(CC)CC)c(I)c1
active: [2] 70.6 µM | [3] 59.2 µM | [9] 67.7 µM
not listed: [5] | [10]
inactive: all other assays above

CCC(C)c1ccccc1O (stereo not drawn)
inactive: all assays above

CN(C)CCOC(c1ccccc1)c1ccccc1
not listed: [5] | [10]
inactive: all other assays above

N=C(N)c1ccc(OCCCCCOc2ccc(C(=N)N)cc2)cc1
active: [10] 29.1 µM | [7] 28.4 µM | [8] 29.9 µM | [2] 6.6 µM | [4] 43.8 µM | [5] 10.1 µM | [6] 56.2 µM | [9] 3.57 µM

O=C(c1ccccc1)c1ccccc1
not listed: [5] | [10]
inactive: all other assays above

CCCCC(CC)C(=O)O (stereo not drawn)
not listed: [10]
inactive: all other assays above

O=C1NS(=O)(=O)c2ccccc21
not listed: [10]
inactive: all other assays above

CCCCCCCCCCCCCCC
inactive: all assays above
